In PubChem BioAssay (NCATS) one finds outcome data, which are given here for 24 molecules.

The experiment addresses Alpha-galactosidase (Coffea arabica) (UniProt Q42656). Put plainly: Counterscreen for Glucocerebrosidase Inhibitors: qHTS Assay for Coffee Bean alpha-Galactosidase at pH 5.9 (AID 998). Put shortly: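 In 50 mM citric acid pH 5.9 with 0.005% Tween-20, coffee bean enzyme hydrolyses 80 uM 4-MU alpha-D-galactopyranoside over 20 min at RT. Activity is normalized to controls; AC50 comes from Hill-modelled concentration-response data.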
Background: A counterscreen serves to expose hits that act by an unwanted route or on another target.

Activity calls are given as the source filed them. Calls come from the whole dose curve; as a rule, active = well fitted curve in the direction sought with a large enough effect; inactive = no such curve, though single readings can be large or run the other way.

Chain of Alpha-galactosidase (Coffea arabica) (Q42656 whole entry, looked up): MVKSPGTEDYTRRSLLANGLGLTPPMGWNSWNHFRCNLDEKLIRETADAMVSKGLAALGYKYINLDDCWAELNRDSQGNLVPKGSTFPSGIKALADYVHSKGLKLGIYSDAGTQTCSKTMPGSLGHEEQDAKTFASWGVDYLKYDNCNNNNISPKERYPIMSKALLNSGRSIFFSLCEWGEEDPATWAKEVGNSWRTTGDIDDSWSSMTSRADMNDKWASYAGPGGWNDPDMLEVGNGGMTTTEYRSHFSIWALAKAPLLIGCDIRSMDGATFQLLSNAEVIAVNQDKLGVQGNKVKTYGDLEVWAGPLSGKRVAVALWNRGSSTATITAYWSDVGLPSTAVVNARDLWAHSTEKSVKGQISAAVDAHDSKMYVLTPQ

Regarding `CCCNC(=O)NS(=O)(=O)c1ccc(Cl)cc1`, the outcome was inactive.
The value for `O=C(c1ccc(OCCN2CCCCC2)cc1)c1c(-c2ccc(O)cc2)sc2cc(O)ccc12` was “inactive”; that for `CCN(CC)CCOC(=O)C1(C2CCCCC2)CCCCC1` was “inactive”.
On to `Cc1ccccc1N1C(=O)c2cc(S(N)(=O)=O)c(Cl)cc2NC1C` (centres undefined), for which the molecule was called inactive.
The value for `COc1cc(Cc2cnc(N)nc2N)cc(OC)c1OC` was “inactive”; that for `CCC1(c2ccccc2)C(=O)NCNC1=O` was “inactive”.
The result for `NNCCc1ccccc1` reads “inactive”; that for `COC(=O)[C@H]1[C@H]2C[C@@H]3c4[nH]c5cc(OC)ccc5c4CCN3C[C@H]2C[C@@H](OC(=O)c2cc(OC)c(OC)c(OC)c2)[C@@H]1OC`, “inactive”.
The result for `N=c1nc(N2CCCCC2)cc(N)n1O` reads “inactive”; that for `CC(C)OC(=O)C(C)(C)Oc1ccc(C(=O)c2ccc(Cl)cc2)cc1`, “inactive”; that for `Nc1nc(N)c2nc(-c3ccccc3)c(N)nc2n1`, “inactive”.
Turning to `O=c1c(O)c(-c2ccc(O)c(O)c2)oc2cc(O)cc(O)c12`, the result was inactive.
The value for `OCCN1CCN(CCCN2c3ccccc3Sc3ccc(C(F)(F)F)cc32)CC1` was “inactive”.
Regarding `NC[C@H](O)c1ccc(O)c(O)c1`, the molecule was classed as inactive.
The result for `CNCCCC1c2ccccc2C=Cc2ccccc21` reads “inactive”.
The value for `NS(=O)(=O)c1cc2c(cc1Cl)NC=NS2(=O)=O` was “inactive”.
The result for `Cc1cnc(C(=O)NCCc2ccc(S(=O)(=O)NC(=O)NC3CCCCC3)cc2)cn1` reads “inactive”; that for `O=C1CCc2cc(OCCCCc3nnnn3C3CCCCC3)ccc2N1`, “inactive”.
For `O=c1n(CCCN2CCN(c3cccc(Cl)c3)CC2)nc2ccccn12`, the molecule was classed as inactive.
As to `NNc1nncc2ccccc12`, the molecule was called inactive.
Take `O=C1c2c(O)ccc(O)c2C(=O)c2c(NCCNCCO)ccc(NCCNCCO)c21`: the outcome was inactive.
The result for `COc1cc2c(c(OC)c1OC)-c1ccc(OC)c(=O)cc1[C@@H](NC(C)=O)CC2` reads “inactive”.
The result for `CCCN(CCC)CCc1cccc2c1CC(=O)N2` reads “inactive”.
The result for `Cc1nc2n(c(=O)c1CCN1CCC(c3noc4cc(F)ccc34)CC1)CCCC2` reads “inactive”.
